# Laboratory results as given in the supplement of paper PMC12494721.
# Structures can show the parent of a compound that is named as a salt.
# Legend:
# Conditions in all cases: incubation time: 27 h, anaerobic, 37 °C;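 for the amine columns active = adjusted P below 0.05 in both replicates with a change the same way and a mean fold change under 0.8 or over 1.25; inactive = the rest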
# [1] = test system: Clostridium sporogenes DSM 1664; test: growth (OD595) fold change vs plate DMSO controls (fold change (ratio)); higher = more growth
# Procedure, shortened: (§1)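 Anaerobic mGAM cultures in 96-well plates were grown for 27 h at 37 °C, and absorbance was then read at 595 nm. After blank and compound background correction with 20 µM compound solutions in water, a calibration factor of 5 gave OD. Growth is the fold change relative to the median of each plate's DMSO controls. Values are means of 2 biological replicates, with fold changes above 1.5 set to NA.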
# [2] = test system: Escherichia coli IAI1; test: as above
# Procedure, shortened: as §1
# [3] = test system: Klebsiella aerogenes DSM 30053; test: as above
# Procedure, shortened: as §1
# [4] = test system: Ruminococcus gnavus DSM 108212; test: as above
# Procedure, shortened: as §1
# [5] = test system: Klebsiella aerogenes DSM 30053; test: fold change of Histamine concentration vs plate DMSO controls (fold change (ratio)); higher = more amine produced, active = hit call of the paper (significant change in both replicates, either direction)
# Procedure, shortened: (§2)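 Extracts of whole anaerobic mGAM cultures were analysed for amines by LC–triple-quadrupole MS with dynamic MRM and external calibration curves, with drift corrected within batch. Four gut strains were grown at 37 °C for 27 h in 80 µL wells with compounds at 20 µM final, sweeteners at 50 µM final. Each value expresses fold change over plate DMSO controls. The average of 2 biological replicates is shown.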
# [6] = test system: Clostridium sporogenes DSM 1664; test: fold change of Tryptamine concentration vs plate DMSO controls (fold change (ratio)); higher = more amine produced, active = hit call of the paper (significant change in both replicates, either direction)
# Procedure, shortened: as §2
# [7] = test system: Ruminococcus gnavus DSM 108212; test: as above
# Procedure, shortened: as §2
# [8] = test system: Escherichia coli IAI1; test: fold change of Putrescine concentration vs plate DMSO controls (fold change (ratio)); higher = more amine produced, active = hit call of the paper (significant change in both replicates, either direction)
# Procedure, shortened: as §2
# [9] = test system: Klebsiella aerogenes DSM 30053; test: as above
# Procedure, shortened: as §2
# [10] = test system: Escherichia coli IAI1; test: fold change of Cadaverine concentration vs plate DMSO controls (fold change (ratio)); higher = more amine produced, active = hit call of the paper (significant change in both replicates, either direction)
# Procedure, shortened: as §2
# [11] = test system: Klebsiella aerogenes DSM 30053; test: as above
# Procedure, shortened: as §2
# [12] = test system: Ruminococcus gnavus DSM 108212; test: fold change of 2-Phenylethylamine concentration vs plate DMSO controls (fold change (ratio)); higher = more amine produced, active = hit call of the paper (significant change in both replicates, either direction)
# Procedure, shortened: as §2
SMILES,growth [1],growth [2],growth [3],growth [4],fold change of Histamine concentration [5],fold change of Tryptamine concentration [6],fold change of Tryptamine concentration [7],fold change of Putrescine concentration [8],fold change of Putrescine concentration [9],fold change of Cadaverine concentration [10],fold change of Cadaverine concentration [11],fold change of 2-Phenylethylamine concentration [12]
CCCN(CCC)S(=O)(=O)c1ccc(C(=O)O)cc1 [Probenecid] (20 µM),1.04,1.02,1.17,1.09,0.92 (inactive),0.999 (inactive),1 (inactive),0.984 (inactive),1 (inactive),1.04 (inactive),1.02 (inactive),1.02 (inactive)
CC(C(=O)O)c1ccc2c(c1)[nH]c1ccc(Cl)cc12 (stereo not given) [Carprofen] (20 µM),1.05,1.02,0.996,1.1,1.07 (inactive),0.958 (inactive),1.03 (inactive),1.05 (inactive),0.99 (inactive),1.03 (inactive),0.995 (inactive),1.06 (inactive)
Cc1ccc(Cl)c(Nc2ccccc2C(=O)O)c1Cl [Meclofenamic acid sodium salt monohydrate] (20 µM),1.01,0.972,1.16,1.12,0.916 (inactive),0.879 (inactive),0.959 (inactive),0.999 (inactive),0.977 (inactive),1.03 (inactive),1.03 (inactive),0.911 (inactive)
COc1cccc2c1C(=O)c1c(O)c3c(c(O)c1C2=O)C[C@@](O)(C(=O)CO)C[C@@H]3O[C@H]1C[C@H](N)[C@H](O)[C@H](C)O1 [Doxorubicin hydrochloride] (20 µM),0.843,1.02,1.03,1.25,1.04 (inactive),0.956 (inactive),0.963 (inactive),0.958 (inactive),0.982 (inactive),1.03 (inactive),1.02 (inactive),0.943 (inactive)
CC[C@H](c1ccc(O)cc1)[C@@H](CC)c1ccc(O)cc1 [Hexestrol] (20 µM),0.933,1.03,0.999,0.869,1.06 (inactive),0.609 (active),0.789 (active),1.05 (inactive),1.01 (inactive),1.06 (inactive),0.989 (inactive),0.749 (inactive)
Cc1cc2nc3c(=O)[nH]c(=O)nc-3n(C[C@H](O)[C@H](O)[C@H](O)CO)c2cc1C [Riboflavine] (20 µM),1.09,0.982,0.997,0.982,0.984 (inactive),1 (inactive),1.08 (inactive),0.989 (inactive),0.964 (inactive),1.01 (inactive),0.994 (inactive),1.15 (inactive)
O=C1CCc2cc(OCCCCc3nnnn3C3CCCCC3)ccc2N1 [Cilostazol] (20 µM),1.06,0.963,0.98,0.879,1.04 (inactive),1.02 (inactive),0.994 (inactive),1.01 (inactive),1.03 (inactive),1.03 (inactive),0.995 (inactive),0.936 (inactive)
CC1=C(C(=O)O)N2C(=O)[C@@H](NC(=O)[C@H](N)c3ccccc3)[C@H]2SC1 [Cephalexin monohydrate] (20 µM),0.958,0.985,0.98,0.987,1.03 (inactive),1.17 (inactive),1.1 (inactive),0.911 (inactive),0.934 (inactive),0.879 (inactive),1.01 (inactive),1.15 (inactive)
C[C@H](NCc1ccc(OCc2cccc(F)c2)cc1)C(N)=O [Safinamide] (20 µM),0.894,0.992,1,1.07,1.02 (inactive),1.03 (inactive),0.99 (inactive),1 (inactive),1 (inactive),1.02 (inactive),0.983 (inactive),0.96 (inactive)
O=C(O)c1cc(/N=N/c2ccc(S(=O)(=O)Nc3ccccn3)cc2)ccc1O [Sulfasalazine] (20 µM),0.986,1,1.05,0.978,0.971 (inactive),1.01 (inactive),1 (inactive),0.913 (inactive),0.995 (inactive),1.01 (inactive),1.01 (inactive),0.954 (inactive)
COc1ccccc1N1CCN(CCCCNC(=O)c2ccc3ccccc3c2)CC1 (20 µM),0.826,0.976,0.969,0.893,0.972 (inactive),1.13 (inactive),1.08 (inactive),1.04 (inactive),0.962 (inactive),0.795 (inactive),1.02 (inactive),1.3 (inactive)
Cc1cc2cc3c(C)cc(=O)oc3c(C)c2o1 [Trioxsalen] (20 µM),1.03,1.14,0.991,1.02,1.08 (inactive),0.974 (inactive),0.966 (inactive),1.13 (inactive),0.997 (inactive),1.03 (inactive),0.985 (inactive),0.936 (inactive)
COc1ccc(C(=O)CC(=O)c2ccc(C(C)(C)C)cc2)cc1 [Avobenzone] (20 µM),0.839,0.95,0.975,0.891,1.01 (inactive),0.932 (inactive),1.02 (inactive),0.998 (inactive),0.993 (inactive),1.05 (inactive),0.988 (inactive),1.08 (inactive)
Nc1nc(=O)c2c([nH]1)NC[C@@H](CNc1ccc(C(=O)N[C@@H](CCC(=O)O)C(=O)O)cc1)N2C=O [Folinic acid calcium salt] (20 µM),0.975,0.979,0.993,0.963,0.976 (inactive),1.02 (inactive),0.944 (inactive),1.05 (inactive),0.998 (inactive),0.962 (inactive),0.999 (inactive),0.882 (inactive)
COc1cc2nc(N3CCN(C(=O)C4COc5ccccc5O4)CC3)nc(N)c2cc1OC (stereo not given) [Doxazosin mesylate] (20 µM),0.926,0.974,0.995,1.13,1.01 (inactive),1.1 (inactive),0.943 (inactive),1.02 (inactive),1 (inactive),0.983 (inactive),0.991 (inactive),0.932 (inactive)
COc1ccc2c(c1)c(CC(=O)O)c(C)n2C(=O)c1ccc(Cl)cc1 [Indomethacin] (20 µM),0.988,1,1.02,1.04,0.997 (inactive),0.988 (inactive),0.981 (inactive),1.01 (inactive),1.01 (inactive),1 (inactive),0.989 (inactive),0.979 (inactive)
COc1ccccc1Oc1c(NS(=O)(=O)c2ccc(C(C)(C)C)cc2)nc(-c2ncccn2)nc1OCCO [Bosentan] (20 µM),1.15,1.14,1.23,1.2,0.938 (inactive),0.987 (inactive),0.978 (inactive),1.09 (inactive),1.05 (inactive),1.03 (inactive),1.04 (inactive),0.959 (inactive)
C(=C\c1ccccc1)/CN1CCN(C(c2ccccc2)c2ccccc2)CC1 [Cinnarizine] (20 µM),1.09,0.964,0.991,0.67,0.941 (inactive),0.969 (inactive),0.824 (inactive),0.993 (inactive),0.998 (inactive),0.991 (inactive),1 (inactive),0.878 (inactive)
COc1nc(C)nc(Cl)c1NC1=NCCN1 [Moxonidine] (20 µM),1.05,0.991,0.981,1.01,1.07 (inactive),1 (inactive),1.04 (inactive),1 (inactive),1.01 (inactive),1.01 (inactive),0.991 (inactive),1.07 (inactive)
COc1ccc2c(c1)N(C[C@H](C)CN(C)C)c1ccccc1S2 [Methotrimeprazine maleate salt] (20 µM),1.03,1.12,1,1.05,1.01 (inactive),1.07 (inactive),1.02 (inactive),1.19 (inactive),1.01 (inactive),0.995 (inactive),1.02 (inactive),1.11 (inactive)
Cc1nc(C)c(Cl)c(O)c1Cl [Clopidol] (20 µM),1.18,1.01,1.04,1.14,1 (inactive),0.998 (inactive),1.01 (inactive),1.02 (inactive),0.991 (inactive),1.02 (inactive),0.985 (inactive),1.01 (inactive)
N[C@@H](Cc1c[nH]c2ccccc12)C(=O)O [L-Tryptophan] (20 µM),1.02,0.993,0.989,1.19,1.02 (inactive),1.04 (inactive),1.05 (inactive),0.985 (inactive),0.995 (inactive),1.03 (inactive),0.993 (inactive),1.08 (inactive)
NCCCCCC(=O)O [Aminocaproic acid] (20 µM),0.927,1.04,1.04,1.06,0.969 (inactive),1.08 (inactive),1.04 (inactive),1.11 (inactive),0.996 (inactive),0.983 (inactive),1.02 (inactive),1.09 (inactive)
CC1=C(/C=C/C(C)=C/C=C/C(C)=C\C(=O)O)C(C)(C)CCC1 [Isotretinoin] (20 µM),0.96,0.987,1.02,1.02,0.996 (inactive),0.977 (inactive),1.04 (inactive),1.01 (inactive),1.02 (inactive),0.97 (inactive),0.991 (inactive),1.05 (inactive)
CC(C)n1c(/C=C/C(O)CC(O)CC(=O)O)c(-c2ccc(F)cc2)c2ccccc21 (stereo not given) [Fluvastatin sodium salt] (20 µM),0.95,0.995,0.987,0.918,0.914 (inactive),0.881 (inactive),1.04 (inactive),1.02 (inactive),1.05 (inactive),1.07 (inactive),1.03 (inactive),0.984 (inactive)
